Data: PubChem BioAssay AID504550 (Sanford-Burnham Center for Chemical Genomics, 2011)
The list shows a part of the results. Calls of active or inactive are those of the source.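 How the source made its calls: active means mean activation at 20 µM of at least 40%; inactive means the rest.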

Target: Neurotensin receptor type 1 (Homo sapiens) (UniProt P30989)
Experiment: NTR1 agonists, single-dose retest, confirmation, imaging, U2OS cells, beta-arrestin-GFP, single concentration (AID 504550);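 further: 0% = DMSO without peptide and 100% = 100 nM NTR1 peptide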
Settings: NTR1-U2OS beta-arrestin-GFP translocation imaging; at 20 µM; active compounds read high

Sequence of Neurotensin receptor type 1 (Homo sapiens) (P30989 whole entry, looked up): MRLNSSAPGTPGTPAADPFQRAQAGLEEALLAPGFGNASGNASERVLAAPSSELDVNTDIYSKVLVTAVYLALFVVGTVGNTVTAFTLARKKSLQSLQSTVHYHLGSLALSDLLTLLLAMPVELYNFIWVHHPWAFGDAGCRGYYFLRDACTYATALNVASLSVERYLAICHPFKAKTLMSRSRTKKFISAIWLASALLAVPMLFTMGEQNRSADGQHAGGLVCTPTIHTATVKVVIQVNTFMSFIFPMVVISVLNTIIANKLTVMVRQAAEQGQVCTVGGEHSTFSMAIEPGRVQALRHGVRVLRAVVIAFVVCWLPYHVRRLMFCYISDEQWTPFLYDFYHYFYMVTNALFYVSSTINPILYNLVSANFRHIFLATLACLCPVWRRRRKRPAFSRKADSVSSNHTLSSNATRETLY

`Cc1cccc(N2C(=O)NC(=O)/C(=C\c3cnn(-c4ccccc4)c3)C2=O)c1` was tested, and the activation was 47.1% (active).

With `O=C1NC(=O)N(CCc2ccc(F)cc2)C(=O)/C1=C/C=C/c1ccccc1` the activation was 43.1% (active).
